From PubChem BioAssay (NCI) come the findings set out here.

Some test systems named below: T-47D breast; BT-549 breast; MDA-MB-435 melanoma; SW-620 colon; MCF7 breast; HCT-116 colon; HCC-2998 colon; KM12 colon.
Holding throughout (test): NCI-60 one-dose screen, 48 h (100 = growth as untreated, 0 = no growth, -100 = all killed)
Common to all, as to conditions: 10 µM unless noted

Compounds without any hit were thinned out: in the full panel of roughly 83,000, 20% have a hit.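 In brief: 96-well plates, 48 h treatment, single concentration, percent growth endpoint.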 A number with no mark means an inactive call. Calls of active or inactive are those of the source. The calls were made as follows: active = growth percent below 10; inactive = the rest.

Regarding `COc1ccc(/C=C2\CS(=O)(=O)C/C(=C\c3ccc(OC)cc3)C2=O)cc1`, the growth in the test with T-47D breast was 14.6%; with BT-549 breast, -38.6% (active); with MDA-MB-435 melanoma, -28.8% (active); with SW-620 colon, 0.757% (active); in the test with MCF7 breast, -15% (active); in the test with HCT-116 colon, -83.2% (active). Further, the growth with HCC-2998 colon is -98% (active); in the test on KM12 colon, -93.2% (active).

As for `COc1ccc(-c2nnc(SCC(=O)Nc3ccc(C(=O)/C=C/c4ccccc4)cc3)o2)cc1OC`, the growth is 98.7% with T-47D breast; 98.3% in the test with BT-549 breast; 92.7% with MDA-MB-435 melanoma; 103% with SW-620 colon; 51.8% in the test on HCT-116 colon; 116% in the test on HCC-2998 colon. For the same compound, the growth in the test with KM12 colon is 99.6%.

In the case of `CN(C)c1ccc(/C=N/N=C(N)N)cc1`, the growth was 81.9% in the test with T-47D breast; 93.3% with BT-549 breast; -13.9% (active) in the test on MDA-MB-435 melanoma; 37.4% with SW-620 colon; 31.9% in the test on MCF7 breast; 52.8% in the test on HCT-116 colon. The growth in the test on HCC-2998 colon was 68.2%; with KM12 colon it was 42.6%.

As to `O=C(Nc1ccc(-n2cc(-c3ccncc3)c(-c3ccc(O)c(Cl)c3)n2)cc1)c1ccc(Cl)c(Cl)c1`, the growth in the test on T-47D breast is 36.5%; in the test with BT-549 breast it was 29.3%; in the test on MDA-MB-435 melanoma, 27.1%; with SW-620 colon, 37.3%; in the test with MCF7 breast it was 28.5%; in the test on HCT-116 colon, 12.3%. The growth in the test with HCC-2998 colon was 33.2%; in the test on KM12 colon, 24.6%.

As to `CC(=O)Nc1ccc(OC(=O)c2ccccc2O)cc1`, the growth in the test on T-47D breast is 100%; in the test on BT-549 breast it was 113%; in the test with MDA-MB-435 melanoma it was 98.6%; in the test on SW-620 colon it was 101%; in the test with MCF7 breast, 99.5%; in the test with HCT-116 colon it was 114%. In the test with KM12 colon, the growth was 99.1%.

With `C#C[C@@]1(O)[C@@H](CO)O[C@@H](n2cc(Br)c3c(Cl)ccnc32)[C@@H]1O`, the growth with T-47D breast was -17.8% (active); in the test on BT-549 breast, 22.6%; in the test with MDA-MB-435 melanoma, 56.7%; in the test on SW-620 colon, 14.5%; in the test on MCF7 breast, 1.48% (active); with HCT-116 colon, 23.1%. Moreover, the growth in the test with HCC-2998 colon is 37%; with KM12 colon, 65%.

Regarding `COc1ccc(NC(=O)Nc2ccc(-c3ccc(OC)c(OC)c3)nc2C)cc1`, the growth in the test with T-47D breast is 60.4%; with BT-549 breast it was 50.4%; in the test with MDA-MB-435 melanoma, 65.2%; with SW-620 colon it was 64.8%; with MCF7 breast, 65.1%; in the test on HCT-116 colon, 49.4%. Besides, the results for the growth with HCC-2998 colon and in the test with KM12 colon were 83.1% and 45.3%, respectively.

For `CCc1c(C)c2cc(-n3c(-c4ccc(OC)cc4)csc3=N)c(O)c(C)c2oc1=O`, the growth in the test on T-47D breast was -0.0975% (active); in the test with BT-549 breast, 5.21% (active); in the test with MDA-MB-435 melanoma, 0.357% (active); with SW-620 colon, 22.9%; with HCT-116 colon, 8.8% (active); with HCC-2998 colon, 36.2%. The growth with KM12 colon is 12.7%.

As for `CN(C)CCS(=O)(=O)Nc1cc(-c2ccc3ncnc(Nc4ccc(F)c(Cl)c4)c3c2)cnc1Cl`, the growth was -27% (active) in the test on T-47D breast; -17.9% (active) in the test on BT-549 breast; -47.6% (active) in the test on MDA-MB-435 melanoma; -22.7% (active) with SW-620 colon; 8.88% (active) in the test with MCF7 breast; -21.5% (active) in the test on HCT-116 colon. The growth in the test with HCC-2998 colon was -83.7% (active); with KM12 colon it was -56.3% (active).

In the case of `COc1ccc(/C=C/C(=O)c2ccc(Oc3ncnc4ccccc34)cc2)cc1OC`, the growth in the test on T-47D breast is 52.3%; with BT-549 breast, 60.6%; in the test with MDA-MB-435 melanoma, 39.1%; in the test on SW-620 colon, 32.2%; in the test with MCF7 breast, 8.88% (active); in the test with HCT-116 colon, -42.6% (active). The growth in the test on HCC-2998 colon was 29.1%; with KM12 colon it was 22.6%.

In the case of `COc1ccc(-c2nn(-c3ccc(NC(=O)Nc4cc(C(F)(F)F)cc(C(F)(F)F)c4)cc3)cc2-c2ccncc2)cc1Cl`, the growth was 25.3% with T-47D breast; 17.5% in the test with BT-549 breast; 8.04% (active) in the test with MDA-MB-435 melanoma; 19.5% in the test with SW-620 colon; 2.45% (active) in the test with HCT-116 colon; 12.3% with HCC-2998 colon. For the same compound, the growth with KM12 colon is 7.63% (active).

As for `CCNC(=O)Oc1ccc(/C(=C(/CC)Cc2ccccc2)c2ccc(OCCN3CCOCC3)cc2)cc1`, the growth with T-47D breast was 20.5%; in the test on BT-549 breast, 69.9%; with MDA-MB-435 melanoma it was 49.9%; in the test with SW-620 colon, 59.3%; in the test with MCF7 breast it was 22.5%; in the test on HCT-116 colon it was 41.6%. Besides, the growth in the test with HCC-2998 colon is 79.5%; in the test with KM12 colon it was 37.3%.

Regarding `COc1cc(C(=O)NNC(=O)c2ccccc2C(=O)O)cc(OC)c1OC`, the growth in the test with T-47D breast is 39.5%; in the test on BT-549 breast, 58.4%; in the test with MDA-MB-435 melanoma, 60.4%; in the test with SW-620 colon, 36.9%; in the test with MCF7 breast it was 30.1%; in the test with HCT-116 colon it was 29%. For the same compound, the growth in the test on HCC-2998 colon is 68.5%; with KM12 colon, 36.9%.

In the case of `COc1ccc(Cn2cc(COc3ccc4c5ccnc(C)c5n(CCCc5ccccc5)c4c3)nn2)cc1`, the growth was 61.8% in the test on T-47D breast; 67.5% in the test with BT-549 breast; 63.2% in the test with MDA-MB-435 melanoma; 65.5% in the test on SW-620 colon; 47.7% in the test with MCF7 breast; 51.5% in the test on HCT-116 colon. The growth in the test with HCC-2998 colon is 83%; in the test on KM12 colon it was 59.7%.

Take `CN1CCN(C(=O)/C=C/c2ccc([N+](=O)[O-])o2)CC1`: the growth in the test with T-47D breast was 110%; in the test with BT-549 breast, 105%; with MDA-MB-435 melanoma, 72.7%; in the test with SW-620 colon, 82%; in the test on MCF7 breast, 68.7%; with HCT-116 colon it was 81.6%. The growth was 103% in the test with HCC-2998 colon and 83.9% in the test with KM12 colon.

On to `CC/C(=C(\CC)c1ccc(OCCN(CC)CC)cc1)c1ccc(OCCN(CC)CC)cc1`, for which the growth with T-47D breast was 12.3%; in the test on MDA-MB-435 melanoma, 15.4%; with SW-620 colon, 9.59% (active); with MCF7 breast, 30.1%; in the test with HCT-116 colon, 16.7%; with HCC-2998 colon, 63.2%. Further, the growth with KM12 colon is 33.5%.
